Five compounds from PubChem BioAssay can be followed below.

Assay [1] is described as follows: small molecules captured by biotinylated probe aFSTL3 – biochemical, small-molecule microarray, fluorescence 635/667, stem cell growth factor project, primary screen (AID 1064).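 Also: measures binding of the biotinylated anti-FSTL3 antibody to printed compounds.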 The following applies: higher = more signal.
Assay [2] can be described thus: binders from COS7 lysate, DM2A8 probe, primary screen, torsin A project, cell lysate, small-molecule microarray, fluorescence 635/667 (AID 1065). The following applies: higher = more signal, COS7 lysate expressing mutant human TOR1A.
A short description of assay [3]: small molecules captured by biotinylated probe aFGF2 – biochemical, small-molecule microarray, fluorescence 635/667, stem cell growth factor project, primary screen (AID 1067).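 Also: measures binding of biotinylated aFGF2 protein to printed compounds on slides; z-score merges feature fluorescence and signal-to-noise across triplicate slides.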 The following applies: higher = more signal.
Assay [4] can be described thus: small molecules captured by biotinylated probe aFGF10 – biochemical, small-molecule microarray, fluorescence 635/667, stem cell growth factor project, primary screen (AID 1071).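 Also: score merges 667 nm spot intensity and signal to noise from triplicate slides.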 The following applies: higher = more signal.
Assay [5] concerns the target Neurogenic locus notch homolog protein 2 (Homo sapiens) (UniProt Q04721). The assay can be described thus: small molecules binding Notch2 protein – biochemical, small-molecule microarray, 635 nm fluorescence, stem cell growth factors, primary screen (AID 1073). The settings on record: higher = more signal.
For assay [6], the target named is Pro-neuregulin-1, membrane-bound isoform (Homo sapiens) (UniProt Q02297). The assay can be described thus: small molecules binding neuregulin-1 protein – biochemical, small-molecule microarray, fluorescence 635/667, psychiatric disease protein project, primary screen (AID 1075).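 Also: score combines 667 nm spot fluorescence with signal to noise.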 The following applies: NRG1 binding, 635 nm fluorescence, higher = more signal.
Chain of Pro-neuregulin-1, membrane-bound isoform (Homo sapiens) (Q02297 whole entry, looked up, the tested form may be a part, canonical isoform): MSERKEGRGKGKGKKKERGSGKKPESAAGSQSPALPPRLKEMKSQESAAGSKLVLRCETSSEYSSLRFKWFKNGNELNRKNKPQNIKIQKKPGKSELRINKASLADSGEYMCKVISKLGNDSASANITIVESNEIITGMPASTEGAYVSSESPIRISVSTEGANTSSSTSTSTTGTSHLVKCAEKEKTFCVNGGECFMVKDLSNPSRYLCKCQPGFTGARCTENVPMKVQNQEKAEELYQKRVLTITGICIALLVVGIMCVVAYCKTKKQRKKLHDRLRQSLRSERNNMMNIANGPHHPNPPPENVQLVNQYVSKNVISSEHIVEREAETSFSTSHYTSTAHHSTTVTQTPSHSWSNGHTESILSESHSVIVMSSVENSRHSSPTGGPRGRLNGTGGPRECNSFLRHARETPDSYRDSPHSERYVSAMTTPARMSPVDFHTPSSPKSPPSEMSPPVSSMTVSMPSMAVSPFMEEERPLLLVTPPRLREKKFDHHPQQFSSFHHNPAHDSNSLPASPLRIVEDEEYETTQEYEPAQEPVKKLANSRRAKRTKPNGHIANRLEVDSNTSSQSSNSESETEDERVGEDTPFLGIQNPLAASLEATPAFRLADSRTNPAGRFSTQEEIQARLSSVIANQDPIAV
The test system of assay [7] is Neuregulin-1 EGF-like domain. Nature of the assay: small molecules binding NRG1 EGF domain – biochemical, small-molecule microarray, 635 nm fluorescence, primary screen (AID 1081).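 Also: binding of the protein to compounds printed on small-molecule microarray slides.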 The following applies: higher = more signal.
A short description of assay [8]: FRG1 expression reporter modulators in myotubes – cell-based, C2C12 myotubes, firefly/Renilla luciferase, luminescence, FRG1 inhibition for FSHD, primary screen (AID 1084). The following applies: FRG1 promoter luciferase, higher = more signal, called active from +8 up or from −8 down.
A short description of assay [9]: small molecules captured by biotinylated probe aFST – biochemical, small-molecule microarray, fluorescence 635/667, stem cell growth factor project, primary screen (AID 1086).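 Also: score merges 667 nm fluorescence with signal-to-noise of each printed compound spot.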 The settings on record: higher = more signal.
Assay [10] can be described thus: binders of probe aHhip on microarray, primary screen, stem cell growth factor project, biochemical, small-molecule microarray, fluorescence 635/667 (AID 1087).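 Also: score merges spot fluorescence at 667nm with spot signal to noise ratio.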 The following applies: higher = more signal.
Assay [11] relates to PRMT1 (protein arginine N-methyltransferase 1). Nature of the assay: small molecules binding arginine methyltransferase PRMT1 – biochemical, small-molecule microarray, 635 nm fluorescence, primary screen (AID 1088).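 Also: binding of Prmt1 protein to compounds spotted on small-molecule microarray slides.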 The settings on record: higher = more signal.
A short description of assay [12]: growth effects on S. cerevisiae YJM789 – YJM789 clinical isolate, OD600, 24 h, basal, primary screen (AID 1089).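 Also: growth of clinical yeast isolate S. cerevisiae YJM 789 seeded 1000 cells per well; test concentration not given here.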 The settings on record: higher = more signal, called active from +8 up or from −8 down.
Assay [13] can be described thus: S. pombe growth modifiers, basal conditions – strain 972, OD600, 24 h, no modulator, primary screen (AID 1090).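 Also: basal condition with compound alone and no growth modifier present; test concentration not given here.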 The following applies: S. pombe 972 growth, higher = more signal, called active from +8 up or from −8 down.
Assay [14] is described as follows: budding yeast growth modifiers under rapamycin – strain BY4716, OD600, 96 h, primary screen (AID 1091). Also: test concentration not given here. The settings on record: S. cerevisiae BY4716 + rapamycin, higher = more signal, called active from +8 up or from −8 down.
The target in assay [15] is Torsin-1A-interacting protein 2 (Homo sapiens) (UniProt Q8NFQ8). The assay can be described thus: small molecules binding lysate-expressed LULL1 – cell lysate, human LULL1 lysate, 635/667 nm fluorescence, primary screen (AID 1092).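 Also: probe is lysate of COS7 cells overexpressing human LULL1; score merges per-feature 667 nm fluorescence with signal-to-noise.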 The settings on record: small-molecule microarray, hLULL1 lysate binding, 635 nm fluorescence; higher = more signal.
Chain of Torsin-1A-interacting protein 2 (Homo sapiens) (Q8NFQ8 whole entry, looked up): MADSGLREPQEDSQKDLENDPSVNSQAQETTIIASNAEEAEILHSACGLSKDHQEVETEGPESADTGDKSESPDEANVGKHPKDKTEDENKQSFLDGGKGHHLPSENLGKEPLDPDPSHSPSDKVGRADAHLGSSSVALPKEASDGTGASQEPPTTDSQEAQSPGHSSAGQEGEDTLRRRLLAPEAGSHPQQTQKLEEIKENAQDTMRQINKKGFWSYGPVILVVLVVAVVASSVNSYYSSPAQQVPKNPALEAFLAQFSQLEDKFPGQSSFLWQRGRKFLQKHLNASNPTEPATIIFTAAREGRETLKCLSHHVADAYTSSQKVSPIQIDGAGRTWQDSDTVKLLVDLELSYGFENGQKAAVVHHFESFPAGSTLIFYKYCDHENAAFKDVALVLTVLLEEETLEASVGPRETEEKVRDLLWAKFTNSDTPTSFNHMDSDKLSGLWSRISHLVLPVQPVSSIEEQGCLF
Assay [16] can be described thus: optical density change of DRC41 E. coli – strain DRC41, OD650, 24 h, E. coli filamentation project, primary screen (AID 1093).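 Also: MC1000 strain lacking acrAB efflux and sulA so SOS filamentation is blocked; test concentration not given here.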 The settings on record: E. coli DRC41 growth, higher = more signal, called active from +8 up or from −8 down.
The nature of assay [17]: probe aLefty2 binding to arrayed compounds – biochemical, biotinylated probe, 635/667 nm fluorescence, primary screen (AID 1094).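 Also: score merges spot fluorescence near 667 nm with spot signal-to-noise ratio.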 The settings on record: small-molecule microarray, higher = more signal.
Assay [18] concerns Noggin (protein binding on small-molecule microarray). Nature of the assay: small molecules binding Noggin protein – biochemical, 635/667 nm fluorescence, primary screen (AID 1095).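 Also: score merges 667 nm feature fluorescence with signal to noise over triplicate slides.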 The following applies: 635 nm fluorescence, higher = more signal.
In assay [19] the target is Neurogenic locus notch homolog protein 3 (Homo sapiens) (UniProt Q9UM47). The assay can be described thus: small molecules binding NOTCH3 protein – biochemical, 635/667 nm fluorescence, primary screen (AID 1096). The settings on record: small-molecule microarray, 635 nm fluorescence, higher = more signal.
Assay [20] can be described thus: probe aEGFR binding to arrayed compounds – biochemical, biotinylated probe, 635/667 nm fluorescence, primary screen (AID 1097).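 Also: probe is a biotinylated anti-EGFR antibody binding compounds printed on slides; score combines fluorescence near 667 nm and signal to noise of each spot.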 The settings on record: small-molecule microarray, higher = more signal.

The source made the active and inactive calls.

Chain of Neurogenic locus notch homolog protein 2 (Homo sapiens) (Q04721 whole entry, looked up, canonical isoform): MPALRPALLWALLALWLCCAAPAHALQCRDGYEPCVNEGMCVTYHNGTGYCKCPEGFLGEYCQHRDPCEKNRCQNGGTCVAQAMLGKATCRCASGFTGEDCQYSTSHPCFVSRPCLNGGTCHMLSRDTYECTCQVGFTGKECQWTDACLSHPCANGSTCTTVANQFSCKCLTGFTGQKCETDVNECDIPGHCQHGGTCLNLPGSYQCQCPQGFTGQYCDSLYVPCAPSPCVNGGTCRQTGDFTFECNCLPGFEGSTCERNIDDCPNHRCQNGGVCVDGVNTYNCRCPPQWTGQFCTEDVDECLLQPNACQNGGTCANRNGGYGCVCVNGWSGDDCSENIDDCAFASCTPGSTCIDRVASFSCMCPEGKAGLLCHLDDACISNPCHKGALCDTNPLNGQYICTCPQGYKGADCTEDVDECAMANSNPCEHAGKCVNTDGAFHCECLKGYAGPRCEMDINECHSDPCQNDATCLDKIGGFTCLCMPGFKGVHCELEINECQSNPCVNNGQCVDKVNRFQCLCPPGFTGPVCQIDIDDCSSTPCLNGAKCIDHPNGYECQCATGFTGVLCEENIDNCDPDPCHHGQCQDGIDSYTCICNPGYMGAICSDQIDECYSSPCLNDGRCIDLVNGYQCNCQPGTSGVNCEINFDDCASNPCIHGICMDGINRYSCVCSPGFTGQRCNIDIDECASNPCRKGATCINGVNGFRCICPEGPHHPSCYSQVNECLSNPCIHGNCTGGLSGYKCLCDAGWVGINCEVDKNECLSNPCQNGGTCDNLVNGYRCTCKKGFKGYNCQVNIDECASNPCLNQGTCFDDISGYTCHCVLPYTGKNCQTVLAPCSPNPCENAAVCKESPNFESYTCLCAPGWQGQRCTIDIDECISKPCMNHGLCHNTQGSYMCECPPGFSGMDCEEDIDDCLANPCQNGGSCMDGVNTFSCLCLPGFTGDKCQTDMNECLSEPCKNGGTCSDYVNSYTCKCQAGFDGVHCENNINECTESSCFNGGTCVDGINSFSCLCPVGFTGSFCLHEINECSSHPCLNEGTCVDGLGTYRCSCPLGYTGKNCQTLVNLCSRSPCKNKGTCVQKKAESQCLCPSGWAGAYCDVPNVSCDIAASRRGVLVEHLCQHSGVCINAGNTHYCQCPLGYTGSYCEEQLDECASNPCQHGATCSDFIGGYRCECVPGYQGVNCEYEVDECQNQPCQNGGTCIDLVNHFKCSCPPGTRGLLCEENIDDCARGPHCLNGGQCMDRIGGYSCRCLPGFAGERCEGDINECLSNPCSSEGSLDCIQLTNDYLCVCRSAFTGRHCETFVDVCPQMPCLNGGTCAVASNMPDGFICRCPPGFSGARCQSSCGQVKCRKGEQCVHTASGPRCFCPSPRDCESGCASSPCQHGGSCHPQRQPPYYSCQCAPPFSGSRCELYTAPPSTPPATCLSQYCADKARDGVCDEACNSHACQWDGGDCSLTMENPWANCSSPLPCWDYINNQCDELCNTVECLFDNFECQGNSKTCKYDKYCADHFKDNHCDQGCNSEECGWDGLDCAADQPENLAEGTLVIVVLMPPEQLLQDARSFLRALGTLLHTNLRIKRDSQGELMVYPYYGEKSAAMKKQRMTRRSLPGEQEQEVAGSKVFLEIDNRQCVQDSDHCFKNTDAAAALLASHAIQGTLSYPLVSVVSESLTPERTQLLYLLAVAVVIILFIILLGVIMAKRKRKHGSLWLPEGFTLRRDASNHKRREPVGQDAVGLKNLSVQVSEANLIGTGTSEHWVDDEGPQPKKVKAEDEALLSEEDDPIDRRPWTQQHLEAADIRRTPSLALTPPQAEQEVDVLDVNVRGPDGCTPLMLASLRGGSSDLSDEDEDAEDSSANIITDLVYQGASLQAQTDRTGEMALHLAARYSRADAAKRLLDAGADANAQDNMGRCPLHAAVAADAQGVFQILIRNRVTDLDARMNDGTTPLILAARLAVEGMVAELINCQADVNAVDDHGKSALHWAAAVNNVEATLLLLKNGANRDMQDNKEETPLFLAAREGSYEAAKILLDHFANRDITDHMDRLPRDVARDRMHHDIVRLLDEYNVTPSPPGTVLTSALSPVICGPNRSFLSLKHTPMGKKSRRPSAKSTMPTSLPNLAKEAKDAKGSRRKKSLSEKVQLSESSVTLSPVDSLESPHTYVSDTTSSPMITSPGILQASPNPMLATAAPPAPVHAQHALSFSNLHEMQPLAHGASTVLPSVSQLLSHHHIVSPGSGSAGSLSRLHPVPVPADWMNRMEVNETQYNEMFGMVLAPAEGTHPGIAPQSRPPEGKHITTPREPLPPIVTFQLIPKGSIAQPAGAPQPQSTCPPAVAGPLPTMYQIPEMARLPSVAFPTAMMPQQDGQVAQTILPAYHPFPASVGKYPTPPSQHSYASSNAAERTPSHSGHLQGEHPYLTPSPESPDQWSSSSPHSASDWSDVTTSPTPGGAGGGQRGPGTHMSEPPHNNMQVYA

Consider `O=C1C[C@]2(c3ccc([N+](=O)[O-])cc3)C(=O)N(CCN3CCOCC3)c3cc(CO)ccc3[C@H]2N1C1CCCCC1`, for which the composite z-score is 0.526 in assay [1]; -0.808 in [2]; -0.162 in [3]; -0.212 in assay [4]; -0.309 in assay [5]; 1.37 in [6]. The composite z-score in assay [7] was -0.251; in [9], 0.105; in [10], -0.121; in [11], 1.47; in [15], 1.1; in [17] it was -0.0668. In addition, the composite z-score in [18] is -0.283; in assay [19] it was -0.188; in assay [20] it was -0.112. In addition, the z-score in [8] was -1.88 (inactive); in [12] it was -0.87 (inactive); in [13], 0.0365 (inactive); in assay [14], -1.6 (inactive); in assay [16] it was 0.668 (inactive).

Turning to `CN(C)CCCNC(=O)[C@@]1(c2ccc([N+](=O)[O-])cc2)CC(=O)N(C2CCCCC2)[C@@H]1c1ccc(CO)cc1I`, the composite z-score is 0.284 in [1]; 1.05 in [2]; -0.087 in assay [3]; -0.0752 in assay [4]; -0.0551 in assay [5]; 0.314 in assay [6]. The composite z-score in assay [7] was 1.34; in [9] it was -0.364; in assay [10], -0.266; in assay [11], 1.07; in assay [15], 1.84; in [17] it was -0.147. The composite z-score is 0.331 in assay [18], 0.215 in assay [19] and -0.0679 in assay [20]. The z-score is -0.635 (inactive) in assay [8]; -1.13 (inactive) in assay [12]; -20.1 (active) in assay [13]; -3.11 (inactive) in assay [14]; -0.112 (inactive) in [16].

With `COc1ccc(NN2C(C(O)c3ccc([N+](=O)[O-])cc3)C=CC3C(=O)N(C4CCCCC4)C(=O)C32)cc1` (stereo not given), the composite z-score was 0.091 in assay [1]; -0.174 in [2]; -0.0782 in assay [3]; 0.389 in [4]; 0.901 in assay [5]; 0.348 in assay [6]. Further, the composite z-score in assay [7] is 0.755; in assay [9] it was 0.844; in [10], -0.0346; in assay [11] it was 0.849; in [15] it was 2.69; in assay [17] it was 0.192. Also, the composite z-score was -0.0162 in assay [18], 1.09 in [19] and -0.143 in assay [20]. The z-score in assay [8] is -0.068 (inactive); in [12] it was 0.346 (inactive); in [13], 0.811 (inactive); in assay [14], 0.572 (inactive); in assay [16], -0.103 (inactive).

Turning to `Cc1ccc(S[C@]2(C(=O)NC3CC3)CC(=O)N(C3Cc4ccccc4C3)[C@@H]2c2ccc(CO)cc2)cc1`, the composite z-score in assay [1] was 0.631; in [2], -0.233; in assay [3], 0.11; in [4], -0.563; in assay [5], -0.363; in [6] it was 1.08. For the same compound, the composite z-score was 0.836 in assay [7]; -0.175 in [9]; -0.134 in assay [10]; 1.38 in assay [11]; 3.08 in assay [15]; -0.0533 in assay [17]. Also, the composite z-score in [18] is -0.878; in assay [19], 0.19; in assay [20] it was -0.221. Besides, the z-score in assay [8] is -2.83 (inactive); in [12], -2.31 (inactive); in assay [13], -0.945 (inactive); in assay [14], -1.13 (inactive); in assay [16] it was 2.12 (inactive).

In the case of `CCCCC(=C=CC[C@@H](O)c1ccccc1OCCO)CCO`, the composite z-score in assay [1] is -0.347; in assay [2], 0.163; in assay [3], -0.0367; in [4] it was 0.352; in [5], -0.333; in assay [6], 0.991. In addition, the composite z-score in assay [7] is 0.479; in assay [9] it was 0.0797; in assay [10], -0.236; in assay [11], -0.144; in assay [15], 1.06; in assay [17], -0.192. Besides, the composite z-score in assay [18] is 0.201; in [19], -0.0525; in [20] it was -0.199. Besides, the z-score in assay [8] was 0.0128 (inactive); in [12], 0.598 (inactive); in assay [13], -0.424 (inactive); in [14], -0.374 (inactive); in [16], 0.205 (inactive).
